Screening results (PubChem)
A3G deaminase: inhibitors of human APOBEC3G DNA deaminase | recombinant A3G, ssDNA deamination FAM/TAMRA fluorescence | inhibition, % at 20 µM | actives 0.28% (n = 330,000) | AID 493012;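 active = inhibition of at least 40% at 20 µM, with no more than 30% in the related APOBEC3A deaminase screen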;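 note: plate controls were DMSO wells with A3G for no effect and wells lacking A3G enzyme for full effect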
A3A deaminase: human APOBEC3A DNA deaminase inhibition | AID 493011 | inhibition, % at 20 µM | P31941 | recombinant A3A, FAM/TAMRA ssDNA deamination fluorescence | actives 0.41% (n = 330,000);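 active = at least 40% inhibition at 20 µM here, with at most 30% in a related deaminase screen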;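 note: plate controls were A3A with DMSO for no effect and wells lacking A3A enzyme for full effect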
ADAM17 inh: inhibits human ADAM17. P78536. recombinant ADAM17, EDANS/DABCYL FRET peptide cleavage. inhibition, % at 6.95 µM. actives 0.83% (n = 370,000). AID 720648;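 active = inhibition above the mean of compounds lying between control limits plus 3 SD, set per campaign, cut at about 8.5% in these data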;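 note: 0% = DMSO-only wells as the low control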
ADAM10 inh: inhibitors of human ADAM10. actives 0.62% (n = 370,000). inhibition, % at 7 µM. O14672. recombinant ADAM10, EDANS/DABCYL FRET peptide cleavage, 3 h;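 active = inhibition above a per-campaign cutoff equal to the mean of compounds falling between control-based bounds plus 3 SD, cut at about 20% in these data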;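 note: 0% = DMSO wells while the 100% control is not disclosed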
Target sequence (O14672 214-748 limits assumed): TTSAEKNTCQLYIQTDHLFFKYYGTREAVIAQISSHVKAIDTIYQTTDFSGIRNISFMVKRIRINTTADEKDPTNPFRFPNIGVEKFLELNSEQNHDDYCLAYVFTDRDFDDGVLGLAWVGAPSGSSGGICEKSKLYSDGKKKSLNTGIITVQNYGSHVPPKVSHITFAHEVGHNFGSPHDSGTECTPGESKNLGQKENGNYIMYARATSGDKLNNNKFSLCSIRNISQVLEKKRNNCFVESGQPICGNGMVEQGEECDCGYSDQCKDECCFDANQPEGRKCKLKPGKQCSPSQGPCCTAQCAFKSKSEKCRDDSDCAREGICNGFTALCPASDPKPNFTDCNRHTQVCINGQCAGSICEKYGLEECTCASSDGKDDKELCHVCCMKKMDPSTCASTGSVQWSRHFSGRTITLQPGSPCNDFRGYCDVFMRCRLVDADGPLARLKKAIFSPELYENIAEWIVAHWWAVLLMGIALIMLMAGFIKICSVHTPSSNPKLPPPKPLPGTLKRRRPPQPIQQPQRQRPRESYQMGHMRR
NRP1-CendR mod: NRP-1/CendR interaction modulation. O14786. FAM-RPARPAR peptide binding to NRP-1, fluorescence polarization. inhibition, % at 25 µM. actives 0.85% (n = 360,000);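 active = inhibition or corrected inhibition above about 18%, plus a signal ratio from 0.5 to 1.5, limit read from the data, passing the limit was not always enough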
ADAM10 confirm: confirmation of inhibitors of human ADAM10; shares compounds with ADAM10 inh; ADAM10 QFRET peptide cleavage, EDANS fluorescence; inhibition, % at 6.95 µM; actives 1% (n = 2,100); AID 743208;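 active = inhibition above about 20% chosen separately for each screening run, limit read from the data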;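 note: 0% = DMSO wells and 100% = marimastat wells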
ADAM17 ctr: counter-screen for ADAM10 exosite inhibitors: inhibitors of human ADAM17 | shares compounds with ADAM10 inh | ADAM17 QFRET peptide cleavage, EDANS fluorescence | inhibition, % at 6.95 µM | actives 0.5% (n = 2,100) | AID 743214;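 active = mean triplicate inhibition above the solvent-only control wells' mean plus 3 SD, cut at about 12% in these data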;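 note: 0% = DMSO wells and 100% = marimastat wells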
An asterisk follows results filed as active; · = not tested or not shown. In the library only some 2.4% were active in any assay of this set; here they are far more common.

SMILES	A3G deaminase	A3A deaminase	ADAM17 inh	ADAM10 inh	NRP1-CendR mod	ADAM10 confirm	ADAM17 ctr
COc1cc(/C=N/NC(=O)c2ccc(C)nc2)cc([N+](=O)[O-])c1O	-4	0	6	22*	-10	1	-1
Cc1ccc(C)c(Cn2nnc3c(=O)[nH]c(C4CCN(S(=O)(=O)c5ccc(S(=O)(=O)N(C)C)cc5)CC4)nc32)c1	2	2	-1	-3	-9	·	·
CCCCCC(=O)N1CC2(CC(c3cccc(NC(=O)COc4ccc(Cl)cc4)c3)=NO2)C[C@@H]1C(N)=O (some centres undefined)	10	1	4	9	5	·	·
CCCC/C=C1/[C@H](c2ccccc2)N(C)C2=N[C@H](c3ccccc3)CC(=O)N21	·	·	-3	-4	·	·	·
COc1ccc(-c2n[nH]c(C)c2-c2ccc(Cl)cc2)c(O)c1	-4	2	8	20*	1	5	3
O=C(CCC(=O)OCC(=O)c1ccc(-c2ccccc2)cc1)Nc1cccc2cccnc12	-1	1	-7	1	4	·	·
CSc1ccc(CN(C)C(=O)c2ccc(S(=O)(=O)Nc3ccccc3)cc2)cc1	-2	-3	6	21*	-2	1	0
Cc1ccc(C(NC(=O)C(C)C)c2cc([N+](=O)[O-])c3cccnc3c2O)cc1 (centres undefined)	7	-5	3	3	-10	·	·
CN(C)S(=O)(=O)c1cccc(NC(=O)COC(=O)CCSc2ccc(Cl)cc2)c1	3	0	8	21*	-7	3	1
CCOC(=O)[C@@]12CCC3=C1N(CCC3)C(=O)[C@H](CC(=O)NCC1CCCCC1)C2	·	·	-4	2	·	·	·
COc1cccc(-c2csc(N3CCN(CC(=O)NNC(=O)c4ccc(Cl)cc4)CC3)n2)c1	-5	-3	5	20*	-6	0	0
O=c1[nH]c(C2CCN(S(=O)(=O)/C=C/c3ccccc3)CC2)nc2c1nnn2Cc1ccc(F)cc1	-9	-2	8	29*	0	2	2
CCOC1=C2[C@@H](CN(S(=O)(=O)c3ccc(C)cc3)[C@H]2c2cccc3ccccc23)[C@H]2C(=O)N(c3ccccc3)C(=O)[C@H]2C1	·	·	6	21*	11	10	3
C=CCN1C(=O)[C@@H](CC(=O)NCc2ccccc2)[C@]2(C(=O)OC)CCCCC=C12	·	·	0	2	·	·	·
O=C(N[C@@H](Cc1cccnc1)C(=O)N1CCC[C@H]1C(=O)NCCc1ccccc1Cl)c1ccc(Cl)c(Cl)c1	·	·	-3	-5	·	·	·
CCN(CC)C(=O)c1oc(=O)c2ccccc2c1-c1ccc(C)cc1	·	·	1	12	·	·	·
CCn1c(SCC(=O)Nc2nc3ccccc3s2)nnc1-c1ccc(OC)cc1	3	-3	1	20*	5	0	1
COc1ccc(S(=O)(=O)Nc2ccc3c(c2)C(=O)N([C@H](C)CO)C[C@H](C)[C@@H](CN(C)C(=O)Nc2ccc(F)cc2)OCCCC[C@H](C)O3)cc1	·	·	-1	-1	0	·	·
COC(=O)c1cc(S(=O)(=O)N2CCN(c3cccc(C(F)(F)F)c3)CC2)cn1C	·	·	8	9	·	·	·
CC(C)(C)S(=O)N1Cc2cc(C(=O)N[C@@H]3CCN(Cc4ccccc4)C3)nc(-c3cccc(-c4cc5ccccc5o4)c3)c2[C@@H]1CCO (some centres undefined)	·	·	6	20*	-16	18	9
O=C1c2ccccc2C(=O)N1CCc1c(-c2ccccc2)[nH]c2ccccc12	·	·	5	20*	2	7	2
CCOC(=O)c1ccc(NC(=O)c2ccc(NC(=O)c3ccccc3)cc2)cc1	-9	-5	-5	-8	7	·	·
COc1ccc(NS(=O)(=O)c2ccc(-c3ccccn3)s2)cc1	-2	0	5	22*	9	0	0
O=C(NCCn1cc(SCc2ccc(F)cc2)c2ccccc21)c1ccccc1F	-2	1	·	·	-6	·	·
C=CCNC(=S)NNC(=O)c1cccc(Br)c1	-13	-6	2	3	13	·	·
SMILES	A3G deaminase	A3A deaminase	ADAM17 inh	ADAM10 inh	NRP1-CendR mod	ADAM10 confirm	ADAM17 ctr
O=S1(=O)CC2c3ccc(F)cc3CN2CN1C1CCCC1 (centres undefined)	·	·	-6	-11	·	·	·
CC(=O)N[C@@H](Cc1c[nH]c2ccccc12)C(=O)OCc1cc(C(F)(F)F)cc(C(F)(F)F)c1	-2	-4	3	24*	-1	-1	-1
Cc1ccc(NC(=O)CNc2ccc(Cl)c(Cl)c2)cc1S(=O)(=O)N(C)C	-3	-2	8	23*	-10	5	2
Cc1cc(C)c2c(=O)n3c(nc2c1)C(Cc1ccc(O)cc1)NC(=O)c1cc2ccccc2cc1-3 (centres undefined)	·	·	8	23*	1	21*	8
N#CCC[C@@H]1CC[C@]2(CCCN(C(=O)c3ccno3)C2)O1	·	·	-2	1	·	·	·
COC(=O)c1ccc(CSc2nc3ccccc3c(=O)n2-c2ccccc2)o1	6	2	4	20*	-4	4	1
CCN(CC)S(=O)(=O)c1cccc(-c2n[nH]c(=S)n2/N=C/c2ccc(OC(F)F)cc2)c1	-8	-3	8	20*	-1	6	3
CCOC(=O)CC[C@H]1CC[C@]2(CCCN(C(=O)c3ccc4ccccc4n3)C2)O1	·	·	-3	-4	·	·	·
CCN=C1NC(c2ccc(C(F)(F)F)cc2)C(C(=O)OC)=C(C)N1Cc1cccc(C(F)(F)F)c1 (centres undefined)	·	·	2	-2	·	·	·
COc1cc(NC(=O)C2CCCN(S(=O)(=O)c3cccs3)C2)cc(OC)c1 (centres undefined)	·	·	4	-8	·	·	·
COc1ccc(CC(=O)N/N=C/c2cccn2-c2ccc([N+](=O)[O-])cc2)cc1OC	-4	-2	8	21*	-2	0	0
O=[N+]([O-])c1ccc(COc2cccc(CO)c2)cc1	·	·	1	6	·	·	·
O=C(Nc1cc(Sc2ccccn2)cc([N+](=O)[O-])c1)c1cccc(Cl)c1	-3	1	7	20*	-10	7	3
Cc1ccc(C)c(NC(=O)c2cccc3c2-c2ccccc2C3=O)c1	·	·	-2	-4	·	·	·
O=c1c2ccccc2n(Cc2ccccc2)n1[C@@H](Cc1ccccc1)Cn1cc(C2CCCC2)nn1	·	·	-120	-426	·	·	·
CCN1C(=O)C2C(c3ccccc3F)NC(Cc3ccc(O)cc3)(C(=O)OC)C2C1=O (centres undefined)	-5	0	-2	4	-10	·	·
CC(C)C[C@H](NC(=O)c1nc[nH]c1C(=O)NCCCCCN)C(=O)OCc1ccccc1	-4	0	3	-11	0	·	·
Cc1ccc(OC2CCN(C(=O)[C@@H](Cc3ccccc3)NC(=O)[C@H]3O[C@@H](n4ccc(=O)[nH]c4=O)[C@H](O)[C@@H]3O)CC2)cc1	·	·	0	-8	·	·	·
O=C(NCCn1cc(SCc2ccccc2)c2ccccc21)c1c(F)cccc1F	-1	-4	7	24*	13	5	3
COc1ccc(C(=O)COC(=O)/C=C/c2ccc(S(=O)(=O)Nc3cccc(S(N)(=O)=O)c3)cc2)cc1	-5	1	6	21*	-22	0	0
